Results on 38 compounds are retold here after PubChem BioAssay (EPA / NIEHS).

As usually defined, the AC50 is the concentration at which the activity in the assay is half-maximal.

The structures appear in SMILES notation. The source made the active and inactive calls. The calls were made as follows: active = hit-call score of the fitted dose curve at least 0.9, where 1 is the maximum; inactive = score below 0.9.

The nature of one assay: ATG_PPRE_CIS: Attagene CIS-FACTORIAL HepG2 Assay for human Peroxisome Proliferator-activated Response Element (PPRE) (AID 2282958). The settings on record: HepG2 PPRE cis-element reporter, Attagene transcription factor profiling; actives raise or lower the signal. In outline:
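HepG2 cells transiently transfected with multiplexed cis-element reporter units measure endogenous transcription factor activity. After 24 h compound exposure, reporter mRNA is quantified by RT-PCR, 6-FAM labeling, HpaI digestion and capillary electrophoresis; bidirectional fits are made against DMSO baseline.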
In the case of `CCCCC(CC)COC(=O)/C=C\C(=O)OCC(CC)CCCC` (centres undefined), the AC50 is 100 µM (active).
Regarding `O=C(O)C[C@H](O)C[C@H](O)/C=C/c1c(C2CC2)nc2ccccc2c1-c1ccc(F)cc1`, the compound was called inactive.
The same measure, in the same setting: then `O=P(c1ccccc1)(c1ccccc1)c1ccccc1`, with “inactive”; and `CC(=O)Nc1ccc(C)cc1C`, with “inactive”; and `COC(=O)Cc1cccc2ccccc12`, with “inactive”.
Take `CC(=O)Nc1ccccc1O`: the compound was classed as inactive.
On the same count and under the same terms, the same measure for `O=C(O)c1cn(C2CC2)c2cc(N3CCNCC3)c(F)cc2c1=O`: “inactive”; for `CCCCCCCCCCCCN(CCCCCCCCCCCC)CCCCCCCCCCCC`: “inactive”; for `CSc1nnc(C(C)(C)C)c(=O)[nH]1`: “inactive”.
On the same count and under the same terms, then `CC(=O)O[C@]1(C(C)=O)CC[C@H]2[C@@H]3C[C@H](C)C4=CC(=O)CC[C@]4(C)[C@H]3CC[C@@]21C`, with “inactive”; and `CC[Si](OC(C)=O)(OC(C)=O)OC(C)=O`, with “inactive”.
For `Nc1cccc(S(=O)(=O)c2cccc(N)c2)c1`, the result was inactive.
In the case of `CCCCCCCCC`, the compound was called inactive.
On the same count and under the same terms, then `CC(C)(COC(=O)c1ccccc1)COC(=O)c1ccccc1`, with “inactive”; and `C=CCOC(=O)CCC1CCCCC1`, with “inactive”; and `COc1cccc(OC)c1`, with “inactive”.
Still for that read-out and setting: the same measure for `O=C(O)c1snc(Cl)c1Cl`: “inactive”; for `O=C(O)COCCN1CCN(C(c2ccccc2)c2ccc(Cl)cc2)CC1` (centres undefined): “inactive”.
Same read-out and setting: the same measure for `CN1[C@@H]2CC(OC(=O)[C@H](CO)c3ccccc3)C[C@H]1[C@@H]1O[C@@H]12` (some centres undefined): “inactive”; for `C[Si](O[Si](C)(C)C)O[Si](C)(C)C`: “inactive”.
On to `CCc1c(C)cc(N)c(CC)c1N`, for which the call was inactive.
For the compound `CC(=O)[O][Al][O]C(C)=O`, the compound was classed as inactive.
On to `CCCCCCCCCCCCCOS(=O)(=O)O`, for which the AC50 was 7.4 µM (active).
As to `CCCCC[Si](OCC)(OCC)OCC`, the call was inactive.
The same measure, in the same setting: then `Cc1ccc2ccccc2n1`, with “inactive”; and `CC(C)(C)NC(N)=O`, with “inactive”.
Consider `CCCc1c(OCCCOc2ccc(OCC(=O)O)cc2)ccc(C(C)=O)c1O`, for which the AC50 was 0.272 µM (active).
For the compound `CCCOCC(C)O` (centres undefined), the call was inactive.
For the compound `CNCCO`, the compound was called inactive.
Still for that read-out and setting: then `CCC(C)(O)CCC=C(C)C` (centres undefined), with “inactive”; and `COc1cc(C(C)(C)C)c(O)c(C(C)(C)C)c1`, with “inactive”; and `Clc1ccc(Cl)c(Cl)c1Cl`, with “inactive”.
Same read-out and setting: then `O=C(O)c1cccc([N+](=O)[O-])c1`, with “inactive”; and `C=CC(=O)OCCn1c(=O)n(CCOC(=O)C=C)c(=O)n(CCOC(=O)C=C)c1=O`, with “inactive”.
On the same count and under the same terms, the same measure for `Clc1nc(C(Cl)(Cl)Cl)c(Cl)c(Cl)c1Cl`: “inactive”; for `O=Nc1ccc(Nc2ccccc2)cc1`: “inactive”.
Regarding `N#Cc1ccccc1`, the compound was classed as inactive.
`O=c1[nH]c(=O)n([C@H]2CCCO2)cc1F`: the compound was called inactive.

Another assay is described as follows: ATG_RORE_CIS: Attagene CIS-FACTORIAL HepG2 Assay for human RAR-related Orphan Receptor Element (RORE) (AID 2282959). The settings on record: HepG2 Attagene cis-factorial RORE reporter, mRNA; actives raise or lower the signal. In a few lines:
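HepG2 cells transiently transfected with multiple cis-element reporter transcription units, exposed to chemical for 24 h. Reporter mRNA quantified by RT-PCR, 6-FAM primer-extension labeling, HpaI digestion and capillary electrophoresis; bidirectional fit versus DMSO baseline.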
On to `CCCCC(CC)COC(=O)/C=C\C(=O)OCC(CC)CCCC` (centres undefined), for which the half-maximal activity concentration (AC50) is 100 µM (active).
For the compound `O=P(c1ccccc1)(c1ccccc1)c1ccccc1`, the result was inactive.
Turning to `CC(=O)Nc1ccccc1O`, the compound was called inactive.
Still for that read-out and setting: then `O=C(O)c1cn(C2CC2)c2cc(N3CCNCC3)c(F)cc2c1=O`, with “inactive”; and `CCCCCCCCCCCCN(CCCCCCCCCCCC)CCCCCCCCCCCC`, with “inactive”; and `CSc1nnc(C(C)(C)C)c(=O)[nH]1`, with “inactive”.
Same read-out and setting: then `CC[Si](OC(C)=O)(OC(C)=O)OC(C)=O`, with “inactive”; and `CCCCCCCCC`, with “inactive”.
As for `COc1cccc(OC)c1`, the call was inactive.
In the case of `O=C(O)COCCN1CCN(C(c2ccccc2)c2ccc(Cl)cc2)CC1` (centres undefined), the call was inactive.
As for `CN1[C@@H]2CC(OC(=O)[C@H](CO)c3ccccc3)C[C@H]1[C@@H]1O[C@@H]12` (some centres undefined), the compound was called inactive.
The same measure, in the same setting: then `C[Si](O[Si](C)(C)C)O[Si](C)(C)C`, with “inactive”; and `CC(=O)[O][Al][O]C(C)=O`, with “inactive”.
On the same count and under the same terms, then `CCCCCCCCCCCCCOS(=O)(=O)O`, with “inactive”.
As to `CCCCC[Si](OCC)(OCC)OCC`, the compound was classed as inactive.
Regarding `Cc1ccc2ccccc2n1`, the compound was classed as inactive.
For the compound `CC(C)(C)NC(N)=O`, the result was inactive.
On to `CCCc1c(OCCCOc2ccc(OCC(=O)O)cc2)ccc(C(C)=O)c1O`, for which the AC50 was 4.66 µM (active).
In the case of `CCCOCC(C)O` (centres undefined), the compound was called inactive.
Turning to `COc1cc(C(C)(C)C)c(O)c(C(C)(C)C)c1`, the outcome was inactive.
For the compound `Clc1ccc(Cl)c(Cl)c1Cl`, the call was inactive.
The same measure, in the same setting: then `Clc1nc(C(Cl)(Cl)Cl)c(Cl)c(Cl)c1Cl`, with “inactive”.
Take `N#Cc1ccccc1`: the compound was classed as inactive.

Another assay is described as follows: ATG_Sox_CIS: Attagene CIS-FACTORIAL HepG2 Assay for human SRY-box transcription factor (SOX) (AID 2282960). The note with it: HepG2 Attagene cis-factorial SOX reporter, mRNA; actives raise or lower the signal. In outline:
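HepG2 cells transiently transfected with cis-element-driven multiple reporter transcription units, dosed 24 h; reporter mRNA measured by RT-PCR, FAM labelling, HpaI digestion and capillary electrophoresis. Bidirectional fit versus DMSO baseline.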
Consider `CCCCC(CC)COC(=O)/C=C\C(=O)OCC(CC)CCCC` (centres undefined), for which the result was inactive.
On to `O=C(O)C[C@H](O)C[C@H](O)/C=C/c1c(C2CC2)nc2ccccc2c1-c1ccc(F)cc1`, for which the outcome was inactive.
`O=P(c1ccccc1)(c1ccccc1)c1ccccc1`: the result was inactive.
As to `CC(=O)Nc1ccc(C)cc1C`, the outcome was inactive.
In the case of `COC(=O)Cc1cccc2ccccc12`, the compound was classed as inactive.
Same read-out and setting: the same measure for `CC(=O)Nc1ccccc1O`: “inactive”.
Still for that read-out and setting: then `O=C(O)c1cn(C2CC2)c2cc(N3CCNCC3)c(F)cc2c1=O`, with “inactive”; and `CCCCCCCCCCCCN(CCCCCCCCCCCC)CCCCCCCCCCCC`, with “inactive”; and `CSc1nnc(C(C)(C)C)c(=O)[nH]1`, with “inactive”.
As for `CC(=O)O[C@]1(C(C)=O)CC[C@H]2[C@@H]3C[C@H](C)C4=CC(=O)CC[C@]4(C)[C@H]3CC[C@@]21C`, the compound was classed as inactive.
On the same count and under the same terms, the same measure for `CC[Si](OC(C)=O)(OC(C)=O)OC(C)=O`: “inactive”; for `Nc1cccc(S(=O)(=O)c2cccc(N)c2)c1`: “inactive”.
Turning to `CCCCCCCCC`, the result was inactive.
On to `CC(C)(COC(=O)c1ccccc1)COC(=O)c1ccccc1`, for which the call was inactive.
As for `C=CCOC(=O)CCC1CCCCC1`, the result was inactive.
Same read-out and setting: then `COc1cccc(OC)c1`, with “inactive”.
Turning to `O=C(O)c1snc(Cl)c1Cl`, the AC50 was 173 µM (active).
As to `O=C(O)COCCN1CCN(C(c2ccccc2)c2ccc(Cl)cc2)CC1` (centres undefined), the outcome was inactive.
Same read-out and setting: then `CN1[C@@H]2CC(OC(=O)[C@H](CO)c3ccccc3)C[C@H]1[C@@H]1O[C@@H]12` (some centres undefined), with “inactive”.
On the same count and under the same terms, the same measure for `C[Si](O[Si](C)(C)C)O[Si](C)(C)C`: “inactive”; for `CCc1c(C)cc(N)c(CC)c1N`: “inactive”.
On the same count and under the same terms, then `CC(=O)[O][Al][O]C(C)=O`, with “inactive”; and `CCCCCCCCCCCCCOS(=O)(=O)O`, with “inactive”; and `CCCCC[Si](OCC)(OCC)OCC`, with “inactive”.
As for `Cc1ccc2ccccc2n1`, the compound was called inactive.
Same read-out and setting: the same measure for `CC(C)(C)NC(N)=O`: “inactive”; for `CCCc1c(OCCCOc2ccc(OCC(=O)O)cc2)ccc(C(C)=O)c1O`: “inactive”; for `CCCOCC(C)O` (centres undefined): “inactive”.
Still for that read-out and setting: the same measure for `CNCCO`: “inactive”; for `CCC(C)(O)CCC=C(C)C` (centres undefined): “inactive”; for `COc1cc(C(C)(C)C)c(O)c(C(C)(C)C)c1`: “inactive”.
Same read-out and setting: the same measure for `Clc1ccc(Cl)c(Cl)c1Cl`: “inactive”; for `O=C(O)c1cccc([N+](=O)[O-])c1`: “inactive”; for `C=CC(=O)OCCn1c(=O)n(CCOC(=O)C=C)c(=O)n(CCOC(=O)C=C)c1=O`: “inactive”.
Turning to `Clc1nc(C(Cl)(Cl)Cl)c(Cl)c(Cl)c1Cl`, the compound was classed as inactive.
With `O=Nc1ccc(Nc2ccccc2)cc1`, the AC50 was 47.6 µM (active).
Turning to `N#Cc1ccccc1`, the outcome was inactive.
Turning to `O=c1[nH]c(=O)n([C@H]2CCCO2)cc1F`, the compound was classed as inactive.
